Molecules are shown by their SMILES. Inconclusive results are not listed. Active and inactive are the calls of the source. Unless noted, the call rests on the fitted dose curve; in most records, active means well fitted curve in the direction sought with a large enough effect in the repeat runs; inconclusive means weak or mixed curves; inactive means no such curve, though single readings can be large; an effect the other way counts as inactive or inconclusive.

Experiment [1] is described as follows: qHTS assay to identify small molecule agonists of the sonic hedgehog signaling (Shh) pathway (AID 1259368; calls by dose curve;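 further: NIH/3T3-derived 3T3Gli1-Luc cells carrying a stable Gli1-driven firefly luciferase reporter; series mostly up to about 92 µM; nearly all actives have a fitted effect of over 15% in size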). An outline of the steps: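 Mouse fibroblast (NIH/3T3) reporter cells with stably integrated Gli1-Luc were treated 24 hr with compound; firefly luciferase luminescence served as the read-out.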
For orientation: Quantitative high-throughput screening tests each substance at several concentrations.

Experiment [2] in a line: qHTS assay to identify small molecule antagonists of the sonic hedgehog signaling (Shh) pathway (AID 1259369; calls by dose curve; further: nearly all actives have a fitted effect of over 45% in size; further: potency means the concentration at half of the fitted maximal effect). An outline of the steps: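 Conditioned medium drives Shh signalling in 3T3Gli1-Luc cells; compounds in DMSO co-applied, 24hr at 37 C, then luciferase luminescence.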
The target in experiment [3] is Estrogen receptor beta (Homo sapiens) (UniProt Q92731). The experiment can be described thus: qHTS assay to identify small molecule antagonists of the estrogen receptor beta (ER-beta) signaling pathway (AID 1259378; active means well fitted inhibition curve with a large enough effect in the signal ratio in the repeat runs, not every such curve was filed as active; the % refers to the signal ratio). The essentials: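 ER-beta-UAS-bla HEK293T (GripTite) cells in 2% charcoal-stripped FBS medium were preincubated 6 hr at 37C, dosed with compound, then stimulated with 1 nM E2 (final) for 16 hr; beta-lactamase reporter read by B/G FRET fluorescence after 2 hr substrate loading.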
Sequence of Estrogen receptor beta (Homo sapiens) (Q92731 whole entry, looked up): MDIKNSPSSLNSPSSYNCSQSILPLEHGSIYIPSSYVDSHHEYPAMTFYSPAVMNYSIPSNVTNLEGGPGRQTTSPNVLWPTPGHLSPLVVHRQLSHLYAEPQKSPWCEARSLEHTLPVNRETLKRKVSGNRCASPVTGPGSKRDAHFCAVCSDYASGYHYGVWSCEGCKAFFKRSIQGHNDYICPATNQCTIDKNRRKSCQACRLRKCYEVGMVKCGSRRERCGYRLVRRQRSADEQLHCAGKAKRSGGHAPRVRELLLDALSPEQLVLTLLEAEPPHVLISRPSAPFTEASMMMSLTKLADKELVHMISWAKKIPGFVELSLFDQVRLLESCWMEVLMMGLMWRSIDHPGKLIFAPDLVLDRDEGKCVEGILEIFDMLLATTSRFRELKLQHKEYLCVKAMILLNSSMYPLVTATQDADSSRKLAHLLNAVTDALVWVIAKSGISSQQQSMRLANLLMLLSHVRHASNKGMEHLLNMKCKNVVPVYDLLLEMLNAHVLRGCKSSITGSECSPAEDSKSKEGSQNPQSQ

Experiment [4] is described as follows: qHTS assay to identify small molecule agonists of the androgen receptor (AR) signaling pathway in the presence of an antagonist - cell viability counter screen (AID 1259379). Further: nearly all actives have a fitted effect of over 25% in size. Further: potency means the concentration at half of the fitted maximal effect. An outline of the steps: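 A CellTiter-Fluor read-out measured viability of MDA-kb2 reporter cells (MMTV promoter with AR and GR response elements). Treatment: nilutamide 3.0uM final with compounds at 15 concentrations, 16 hr, 37C, 0% CO2.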

Experiment [5] can be described thus: qHTS assay to identify small molecule agonists of the estrogen receptor beta (ER-beta) signaling pathway - cell viability counter screen (AID 1259380). Further: nearly all actives have a fitted effect of over 30% in size. Further: potency means the concentration at half of the fitted maximal effect. An outline of the steps:
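Cells used were ER-beta-UAS-bla HEK293T in medium with 2% charcoal-stripped FBS. They were treated for 16 hr at 37C. Viability came from CellTiter-Glo luminescence.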

Experiment [6] addresses Androgen receptor (Homo sapiens) (UniProt P10275). Nature of the experiment: qHTS assay to identify small molecule agonists of the androgen receptor (AR) signaling pathway in the presence of an antagonist (AID 1259381; calls by dose curve; further: nearly all actives have a fitted effect of over 15% in size). An outline of the steps: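 Using human MDA-kb2 cells with an MMTV promoter–luciferase construct (AR and GR response elements), agonist activity is scored under 3.0uM nilutamide (final) co-treatment; 16hr incubation, 37C, luminescence readout via ONE-Glo.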

The nature of experiment [7]: qHTS assay to identify small molecule agonists or antagonists of the thyroid stimulating hormone receptor (TSHR) signaling pathway - wild type cell line counter screen (AID 1259384; calls by dose curve). The essentials: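 Wild-type HEK293 cells were plated 18 h at 37 C/5% CO2, pin-dosed with compound plus Ro20-1724 medium, held 30 min at room temperature, then given cAMP-d2 and anti-cAMP-cryptate; fluorescence was read after 1 h. Fifteen concentrations, triplicate.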

Experiment [8] has as its target Thyrotropin receptor (Homo sapiens) (UniProt P16473). The experiment can be described thus: qHTS assay to identify small molecule antagonists of the thyroid stimulating hormone receptor (TSHR) signaling pathway (AID 1259385; calls by dose curve; further: nearly all actives have a fitted effect of over 20% in size). The essentials:
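TSHR-HEK293 cells were plated and held 18 h at 37C/5% CO2, then given compound plus Ro20-1724 and stimulated with TSH at 1.5 ng/mL final. After 30 min at room temperature, cAMP was detected with cAMP-d2/anti-cAMP-cryptate (1 h) by fluorescence.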

Experiment [9] in a line: qHTS assay to identify small molecule agonists of the estrogen receptor alpha (ER-alpha) signaling pathway in the presence of an antagonist - cell viability counter screen (AID 1259386).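 Further: series mostly up to about 92 µM; cells exposed to compounds for 22 h at 37 °C before the viability read; nearly all actives have a fitted effect of over 30% in size.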 An outline of the steps: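 ICI-182,780 at 10.0nM final accompanies the compound titration (15 concentrations, 22hr, 37C) on VM7Luc4E2 cells. The CellTiter-Fluor fluorescence readout runs in the same wells as the luciferase assay.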

Experiment [10] has as its target Progesterone receptor (Homo sapiens) (UniProt P06401). Nature of the experiment: qHTS assay to identify small molecule agonists of the progesterone receptor (PR) signaling pathway (AID 1346784; calls by dose curve; further: nearly all actives have a fitted effect of over 30% in size). An outline of the steps: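 Reporter assay, GripTite PR-UAS-bla HEK 293T cells: 16 hr exposure to DMSO-dissolved compounds at 37C, 5% CO2, in steroid-depleted (2% charcoal-stripped FBS) medium; beta-lactamase measured by FRET fluorescence.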

Experiment [11] is described as follows: qHTS assay to identify small molecule antagonists of the TGF-beta/Smad signaling pathway - cell viability counter screen (AID 1346824). Further: nearly all actives have a fitted effect of over 50% in size. The essentials: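 SBE-bla HEK 293T cells were plated overnight at 37 C, then given compounds in DMSO plus TGF-beta1 (added as 0.25 ng/mL solution) for 5 hr. After the bla read, CellTiter-Glo was added to the same wells and luminescence read after 30 min at room temperature.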

The nature of experiment [12]: qHTS assay to identify small molecule agonists of the TGF-beta/Smad signaling pathway - cell viability counter screen (AID 1346829). Further: top concentration of the series differs between compounds; nearly all actives have a fitted effect of over 45% in size. The essentials:
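Here the cytotoxicity of library compounds is measured in SBE-bla HEK 293T cells treated for 5 hr, using CellTiter-Glo added to wells already read for the beta-lactamase reporter.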

Experiment [13] is described as follows: qHTS assay to identify small molecule agonists of the TGF-beta/Smad signaling pathway (AID 1346859; active means well fitted activation curve with a large enough effect in the signal ratio in the repeat runs, not every such curve was filed as active; the % refers to the signal ratio; further: series mostly up to about 77 µM). An outline of the steps: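 Screening used HEK 293T SBE-bla cells at 4,000/well. Test agents: 5 hr, 37 C. Detection: FRET substrate, 2 hr RT, then excitation 405 nm with emissions at 460 and 530 nm.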
The target in experiment [14] is Thyrotropin-releasing hormone receptor (Homo sapiens) (UniProt P34981). The experiment can be described thus: qHTS assay to identify small molecule antagonists of the thyrotropin-releasing hormone receptor (TRHR) signaling pathway (AID 1346877; active means well fitted inhibition curve with a large enough effect in the repeat runs, not every such curve was filed as active; further: series mostly up to about 51 µM). An outline of the steps: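 Screening used HEK293 cells engineered with TRHR, with a brief 5 min room-temperature compound exposure preceding addition of TRH to 1 nM. The read-out was kinetic calcium-dye fluorescence, concentration-response from 15 doses in triplicate.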
Sequence of Thyrotropin-releasing hormone receptor (Homo sapiens) (P34981 whole entry, looked up): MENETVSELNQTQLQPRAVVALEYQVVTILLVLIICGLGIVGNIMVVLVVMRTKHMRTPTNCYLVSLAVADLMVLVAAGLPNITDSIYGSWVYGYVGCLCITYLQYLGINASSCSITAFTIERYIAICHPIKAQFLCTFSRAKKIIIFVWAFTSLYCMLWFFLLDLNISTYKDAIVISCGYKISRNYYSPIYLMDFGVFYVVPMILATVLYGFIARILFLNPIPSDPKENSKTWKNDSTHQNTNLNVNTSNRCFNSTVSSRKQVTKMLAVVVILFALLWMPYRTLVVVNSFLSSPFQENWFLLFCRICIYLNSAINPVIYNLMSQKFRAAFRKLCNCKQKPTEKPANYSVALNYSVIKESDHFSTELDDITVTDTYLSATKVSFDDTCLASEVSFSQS

Experiment [15] in a line: qHTS assay to identify small molecule antagonists of the estrogen receptor beta (ER-beta) signaling pathway - cell viability counter screen (AID 1259382). Further: series mostly up to about 92 µM; nearly all actives have a fitted effect of over 55% in size. The essentials:
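Agonist-stimulated (1nM E2) ER-beta-UAS-bla HEK293T cells are incubated with library compounds for 16 hr at 37C. Cell viability is then assessed in the reporter-assay wells by adding CellTiter-Glo and reading luminescence after 30 min.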

Experiment [16] concerns the target Estrogen receptor (Homo sapiens) (UniProt P03372). The experiment can be described thus: qHTS assay to identify small molecule agonists of the estrogen receptor alpha (ER-alpha) signaling pathway in the presence of an antagonist (AID 1259383; calls by dose curve; further: top concentration of the series differs between compounds; nearly all actives have a fitted effect of over 15% in size). The essentials:
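Using VM7Luc4E2 cells seeded 24hr before treatment, antagonist ICI-182,780 (10.0nM final) was added, followed by compounds at 15 concentrations. Plates incubated 22hr; ONE-Glo luminescence quantified reporter activity.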

The nature of experiment [17]: qHTS assay to identify small molecule antagonists of the progesterone receptor (PR) signaling pathway - cell viability counter screen (AID 1346798). Further: series mostly up to about 92 µM; nearly all actives have a fitted effect of over 50% in size. The essentials: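 In the same plates used for the beta-lactamase readout, cell viability of compound- and R5020-treated PR-UAS-bla HEK293T cells (16 hr, 37C) was assessed by CellTiter-Glo luminescence.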
Experiment [18] concerns the target Estrogen receptor beta (Homo sapiens) (UniProt Q92731). The experiment can be described thus: qHTS assay to identify small molecule agonists of the estrogen receptor beta (ER-beta) signaling pathway (AID 1259377; active means well fitted activation curve with a large enough effect in the signal ratio in the repeat runs, not every such curve was filed as active; the % refers to the signal ratio). The essentials: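 Reporter cells (HEK293T, ER-beta-UAS-bla) receive compounds or DMSO after a 6 hr pre-incubation. They then incubate 16 hr at 37C/5% CO2, and fluorescence from LiveBLAzer B/G substrate is measured after 2 hours at room temperature.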

Experiment [19] concerns the target Progesterone receptor (Homo sapiens) (UniProt P06401). The experiment can be described thus: qHTS assay to identify small molecule antagonists of the progesterone receptor (PR) signaling pathway (AID 1346795; active means well fitted inhibition curve with a large enough effect in the signal ratio in the repeat runs, not every such curve was filed as active; the % refers to the signal ratio; further: potency means the concentration at half of the fitted maximal effect). An outline of the steps:
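Stimulus R5020 at 1 nM final; cells HEK293T PR-UAS-bla; medium with 2% charcoal-stripped FBS; compound exposure 16 hr at 37C, 5% CO2; detection by FRET beta-lactamase substrate, 2 hr, room temperature.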

A short description of experiment [20]: qHTS assay to identify small molecule agonists of the progesterone receptor (PR) signaling pathway - cell viability counter screen (AID 1346799; calls by dose curve; further: nearly all actives have a fitted effect of over 45% in size). An outline of the steps:
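Multiplexed viability read: CellTiter-Glo luminescence, 30 min RT, following LiveBLAzer FRET measurement on PR-UAS-bla HEK293T cells exposed to compounds 16 hr.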

Sequence of Thyrotropin receptor (Homo sapiens) (P16473 whole entry, looked up): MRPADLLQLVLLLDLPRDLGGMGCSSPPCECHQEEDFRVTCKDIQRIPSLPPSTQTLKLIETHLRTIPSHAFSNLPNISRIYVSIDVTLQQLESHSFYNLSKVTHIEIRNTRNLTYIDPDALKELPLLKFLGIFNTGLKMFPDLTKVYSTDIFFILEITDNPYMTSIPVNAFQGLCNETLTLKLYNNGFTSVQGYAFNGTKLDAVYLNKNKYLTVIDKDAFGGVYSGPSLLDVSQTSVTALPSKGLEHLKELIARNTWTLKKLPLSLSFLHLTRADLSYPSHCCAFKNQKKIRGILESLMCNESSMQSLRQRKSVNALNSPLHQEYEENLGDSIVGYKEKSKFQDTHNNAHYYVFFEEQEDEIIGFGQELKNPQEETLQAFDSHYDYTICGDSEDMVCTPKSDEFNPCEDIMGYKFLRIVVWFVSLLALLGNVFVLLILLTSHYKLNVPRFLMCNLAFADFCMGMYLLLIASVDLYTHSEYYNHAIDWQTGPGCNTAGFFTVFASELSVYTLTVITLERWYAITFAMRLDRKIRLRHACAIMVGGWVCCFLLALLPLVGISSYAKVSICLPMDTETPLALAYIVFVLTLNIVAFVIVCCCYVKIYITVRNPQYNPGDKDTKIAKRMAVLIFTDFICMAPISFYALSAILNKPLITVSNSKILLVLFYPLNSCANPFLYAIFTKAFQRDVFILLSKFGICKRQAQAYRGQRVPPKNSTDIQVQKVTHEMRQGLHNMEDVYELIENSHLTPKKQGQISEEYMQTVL
Sequence of Estrogen receptor (Homo sapiens) (P03372 whole entry, looked up): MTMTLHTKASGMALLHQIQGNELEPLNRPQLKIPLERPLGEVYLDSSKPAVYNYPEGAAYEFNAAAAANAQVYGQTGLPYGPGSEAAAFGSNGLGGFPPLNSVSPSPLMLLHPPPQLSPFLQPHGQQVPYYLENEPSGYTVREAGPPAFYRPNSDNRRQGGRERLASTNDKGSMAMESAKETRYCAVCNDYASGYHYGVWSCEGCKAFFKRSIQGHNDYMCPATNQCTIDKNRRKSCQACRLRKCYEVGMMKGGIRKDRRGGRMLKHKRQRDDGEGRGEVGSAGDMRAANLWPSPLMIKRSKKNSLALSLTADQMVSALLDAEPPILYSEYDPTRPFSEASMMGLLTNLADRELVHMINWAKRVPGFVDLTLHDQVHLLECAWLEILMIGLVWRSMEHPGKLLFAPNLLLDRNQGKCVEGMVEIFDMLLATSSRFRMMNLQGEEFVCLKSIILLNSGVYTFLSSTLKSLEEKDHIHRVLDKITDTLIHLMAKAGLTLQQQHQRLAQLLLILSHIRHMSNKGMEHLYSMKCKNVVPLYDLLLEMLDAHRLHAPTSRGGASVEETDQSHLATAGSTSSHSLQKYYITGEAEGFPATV
Sequence of Androgen receptor (Homo sapiens) (P10275 whole entry, looked up): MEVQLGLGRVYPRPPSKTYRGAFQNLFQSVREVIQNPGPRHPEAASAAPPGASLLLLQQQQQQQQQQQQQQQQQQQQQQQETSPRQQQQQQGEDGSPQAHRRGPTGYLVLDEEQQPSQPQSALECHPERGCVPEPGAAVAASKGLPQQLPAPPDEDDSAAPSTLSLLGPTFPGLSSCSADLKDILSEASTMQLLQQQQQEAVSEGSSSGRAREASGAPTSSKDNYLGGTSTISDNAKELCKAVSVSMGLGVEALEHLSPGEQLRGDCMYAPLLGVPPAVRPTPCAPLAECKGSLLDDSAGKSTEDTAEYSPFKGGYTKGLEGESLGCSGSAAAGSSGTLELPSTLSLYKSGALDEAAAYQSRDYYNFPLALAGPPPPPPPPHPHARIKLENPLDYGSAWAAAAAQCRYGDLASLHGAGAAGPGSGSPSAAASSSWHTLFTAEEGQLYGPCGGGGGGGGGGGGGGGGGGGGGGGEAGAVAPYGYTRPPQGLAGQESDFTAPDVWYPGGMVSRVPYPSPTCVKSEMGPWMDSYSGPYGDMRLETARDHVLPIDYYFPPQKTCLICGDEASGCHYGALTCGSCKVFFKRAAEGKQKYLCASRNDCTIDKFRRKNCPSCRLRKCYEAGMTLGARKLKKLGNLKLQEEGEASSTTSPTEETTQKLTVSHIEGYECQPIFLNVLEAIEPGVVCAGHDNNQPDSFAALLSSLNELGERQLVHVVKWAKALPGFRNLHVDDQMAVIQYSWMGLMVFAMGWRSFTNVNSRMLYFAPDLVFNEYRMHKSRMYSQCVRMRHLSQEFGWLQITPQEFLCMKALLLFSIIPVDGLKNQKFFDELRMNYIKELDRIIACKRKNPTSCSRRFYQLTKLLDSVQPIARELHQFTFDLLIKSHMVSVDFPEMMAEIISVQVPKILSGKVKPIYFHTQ
Sequence of Progesterone receptor (Homo sapiens) (P06401 whole entry, looked up): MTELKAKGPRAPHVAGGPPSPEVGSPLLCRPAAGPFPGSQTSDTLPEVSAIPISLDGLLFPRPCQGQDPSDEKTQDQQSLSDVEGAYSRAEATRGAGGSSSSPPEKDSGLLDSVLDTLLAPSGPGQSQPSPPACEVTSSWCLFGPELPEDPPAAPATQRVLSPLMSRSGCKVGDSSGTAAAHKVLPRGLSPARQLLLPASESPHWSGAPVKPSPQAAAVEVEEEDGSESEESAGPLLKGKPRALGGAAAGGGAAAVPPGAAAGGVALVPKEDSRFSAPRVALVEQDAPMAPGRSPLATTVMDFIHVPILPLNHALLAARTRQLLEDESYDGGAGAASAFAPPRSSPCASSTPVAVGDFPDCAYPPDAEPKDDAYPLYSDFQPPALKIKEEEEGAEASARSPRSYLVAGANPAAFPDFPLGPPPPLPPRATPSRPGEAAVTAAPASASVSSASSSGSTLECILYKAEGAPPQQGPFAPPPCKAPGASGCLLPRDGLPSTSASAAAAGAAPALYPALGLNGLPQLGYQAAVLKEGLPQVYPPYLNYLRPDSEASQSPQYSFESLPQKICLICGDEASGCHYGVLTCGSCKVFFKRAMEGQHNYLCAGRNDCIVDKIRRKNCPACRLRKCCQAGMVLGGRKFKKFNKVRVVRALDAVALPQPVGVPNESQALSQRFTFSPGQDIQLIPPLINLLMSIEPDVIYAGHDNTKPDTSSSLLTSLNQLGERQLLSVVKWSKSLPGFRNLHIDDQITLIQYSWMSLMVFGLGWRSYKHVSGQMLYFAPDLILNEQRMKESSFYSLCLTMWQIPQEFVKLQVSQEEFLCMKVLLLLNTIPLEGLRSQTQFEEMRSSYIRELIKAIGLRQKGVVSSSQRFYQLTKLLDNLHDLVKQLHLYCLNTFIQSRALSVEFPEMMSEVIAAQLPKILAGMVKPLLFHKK

`Cc1ccccc1C(=O)Nc1cccc(OC(C)C)c1`: the Potency entry in [1], in experiment [3], in experiment [4], in [6], in [8] and in experiment [9] was “inactive” in each case. Further, the Potency result in experiment [10], in [11], in [12] and in [14] was “inactive” throughout. Also, the Potency in experiment [2] was 17.2 µM (active); in [5], 19.3 µM (active). For the same molecule, the molecule was classed as inactive in [7] and in [13].
In the case of `CO/N=C(/C(=O)OC)c1ccccc1COc1ccccc1C`, the Potency result in experiment [1], in experiment [6], in experiment [15], in experiment [16], in experiment [8] and in experiment [9] was “inactive” throughout. The Potency result in experiment [10], in experiment [17], in experiment [11] and in experiment [14] was “inactive” each time. Also, the Potency in [2] was 4.33 µM (active); in experiment [4] it was 54.5 µM (active); in [5] it was 15.4 µM (active). For the same molecule, the outcome in [7] was inactive.
For `CCCC(Cn1cncn1)c1ccc(Cl)cc1Cl` (stereo not drawn), the Potency result in experiment [1], in experiment [18], in experiment [4], in experiment [15], in [9] and in [10] was “inactive” each time. Further, the Potency entry in experiment [11], in experiment [12] and in experiment [14] was “inactive” each time. The Potency in experiment [2] is 17.2 µM (active). In addition, the molecule was called inactive in [7] and in [13].
For `COCC(C)N(C(=O)CCl)c1c(C)csc1C` (stereo not drawn), the Potency entry in experiment [1], in experiment [18], in experiment [4], in experiment [5], in experiment [15] and in experiment [16] was “inactive” in each case. The Potency entry in [9], in experiment [10], in [11], in [12] and in [14] was “inactive” each time. The Potency in [2] was 30.6 µM (active); in experiment [19], 54.5 µM (active). The call in [13] was inactive.
Take `CCOP(=O)(OCC)SCCSCC`: the Potency entry in [1], in experiment [2], in experiment [3], in [4], in [5] and in [15] was “inactive” in each case. Also, the Potency entry in experiment [8], in experiment [9], in [10], in experiment [19], in experiment [17] and in experiment [20] was “inactive” throughout. For the same molecule, the Potency entry in experiment [11], in experiment [12] and in [14] was “inactive” each time. Further, the call in [7] and in [13] was inactive.
With `COP(=S)(OC)Oc1cc(Cl)c(I)cc1Cl`, the Potency entry in experiment [1], in [18], in experiment [4], in [6], in experiment [15] and in experiment [8] was “inactive” in each case. The Potency result in experiment [9], in [11] and in experiment [12] was “inactive” in each case. In addition, the Potency in experiment [2] is 38.6 µM (active); in experiment [19], 21.7 µM (active). Also, the molecule was called inactive in [7] and in [13].
Turning to `C=CC[C@]1(O)CC[C@H]2[C@@H]3CCC4=CC(=O)CCC4=C3C=C[C@@]21C`, the Potency result in experiment [1], in [18], in experiment [4], in experiment [5], in [15] and in [16] was “inactive” in each case. The Potency entry in experiment [17], in [11], in [12] and in experiment [14] was “inactive” throughout. Besides, the Potency in experiment [2] was 13.3 µM (active). In addition, in experiment [7], the call was inactive.
On to `O=C(NC(=O)c1c(F)cccc1F)Nc1ccc(OC(F)(F)C(F)OC(F)(F)F)c(Cl)c1` (stereo not drawn), for which the Potency entry in experiment [1], in [2], in experiment [3], in [5], in experiment [15] and in experiment [16] was “inactive” in each case. Also, the Potency result in experiment [8], in experiment [9], in experiment [10], in [19], in experiment [17] and in experiment [20] was “inactive” throughout. Besides, the Potency entry in [11], in [12] and in [14] was “inactive” in each case. Further, the molecule was called inactive in experiment [7] and in experiment [13].

The values are drawn from PubChem BioAssay (Tox21).
